Experimental data reported in PubChem BioAssay (Tox21).
Values joined by “and” are separate entries in the source; they are usually repeats but may differ in a detail not shown here. Identical values can stand only once. Results filed as inconclusive are left out. Entries that show only a call come without a potency. Active and inactive are the calls of the source. Unless noted, calls come from the whole dose curve; as a rule, active = well fitted curve in the direction sought with a large enough effect in the repeat runs; inconclusive = weak or mixed curves; inactive = no such curve, though single readings can be large; an effect the other way counts as inactive or inconclusive.

Columns and labels:
[1] = qHTS assay for small molecule agonists of the p53 signaling pathway (AID 651631; calls by dose curve; note: nearly all actives have a fitted effect of over 15% in size; note: potency is the fitted concentration of half-maximal effect)
In short: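 Readout was fluorescence from the LiveBLAzer FRET substrate, applied for 2 h at room temperature after 16 h compound exposure at 37 °C. Cells were the p53RE-bla HCT-116 line, with beta-lactamase driven by p53 response elements.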

[2] = qHTS assay for small molecules that induce genotoxicity in human embryonic kidney cells expressing luciferase-tagged ATAD5 (AID 651632); note: nearly all actives have a fitted effect of over 15% in size
In short: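 DMSO vehicle served as the control. HEK293T reporter cells, 16 hr at 37C, then 30 min Amplite at room temperature; ATAD5 induction is measured as luciferase activity.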

[3] = qHTS assay for small molecule agonists of the p53 signaling pathway - cell viability (AID 651633; calls by dose curve; note: series mostly up to about 83 µM; nearly all actives have a fitted effect of over 30% in size)
In short: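 p53RE-bla cells were treated with compound for 16 hours at 37 C. Cytotoxicity was then measured as CellTiter-Glo luminescence after 30 min at room temperature.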

[4] = qHTS assay for small molecules that induce genotoxicity in human embryonic kidney cells expressing luciferase-tagged ATAD5 - cell viability (AID 651634; calls by dose curve; note: nearly all actives have a fitted effect of over 25% in size; note: potency is the fitted concentration of half-maximal effect)
In short: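 Here HEK293T cells with the ATAD5 luciferase reporter are incubated with test compounds for 15.5 hr, and cytotoxicity is then gauged by measuring protease activity in live cells using fluorescence.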

[5] = qHTS assay for small molecule disruptors of the mitochondrial membrane potential - cell viability (AID 720634; calls by dose curve;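 note: human HepG2 liver cancer cells; series mostly up to about 83 µM; nearly all actives have a fitted effect of over 20% in size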)
In short: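 Viability of HepG2 cells is scored from ATP content by luminescence; cells are exposed to compound for 1 hr at 37 C and 5% CO2, then dosed with m-MPI dye before the CellTiter-Glo reagent.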

[6] = qHTS assay for small molecule disruptors of the mitochondrial membrane potential (AID 720635)
In short: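 HepG2 cells exposed to compound 1 hr at 37C, then Mito-MPS dye 30 min. Ratio read of aggregate (540/590 nm) versus monomer (490/535 nm) fluorescence.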

[7] = qHTS assay to test for compound auto fluorescence at 590 nm (red) in HepG2 cells (AID 720674)
In short: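 HepG2 cells, 2,000 per well in MEM with 10% FBS, attached overnight at 37 C, then got 23 nL compound or DMSO. After 1 hr at 37 C, 5% CO2, red fluorescence was read at 540/590 nm against Rose Bengal sodium as reference.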

[8] = qHTS assay to test for compound auto fluorescence at 535 nm (green) in HepG2 cells (AID 720675)
[9] = qHTS assay to test for compound auto fluorescence at 460 nm (blue) in HEK293 cells (AID 720678)
In short: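 Measured: blue fluorescence (Ex 405/Em 460 nm) of compound-treated HEK293 cells, incubated overnight at 37C with 5% CO2 and scaled to triamterene equivalents.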

[10] = qHTS assay to test for compound auto fluorescence at 590 nm (red) in HEK293 cells (AID 720679)
In short: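 Using HEK293 cells at 2,000 per well, the screen added 23 nL of each compound after cell attachment and incubated overnight (37C, 5% CO2). The plate reader then captured red-label fluorescence, Ex/Em 540/590nm.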

[11] = qHTS assay to test for compound auto fluorescence at 460 nm (blue) in HEK293 cell free culture (AID 720681)
In short: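 Compounds were added to cell-free DMEM with 10% FBS and fluorescence read directly. The blue channel used 405 nm excitation and 460 nm emission, with triamterene as the reference fluorophore.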

[12] = qHTS assay to test for compound auto fluorescence at 535 nm (green) in HEK293 cell free culture (AID 720682)
In short: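 Compounds were pin-transferred into cell-free DMEM with 10% FBS, and green fluorescence was read at excitation 485 nm and emission 535 nm. Intensities were expressed as fluorescein-equivalent values.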

[13] = qHTS assay to test for compound auto fluorescence at 590 nm (red) in HEK293 cell free culture (AID 720683)
In short: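 Cell-free wells of DMEM with 10% FBS received compound, and intrinsic fluorescence was read at excitation/emission 540/590 nm. Values expressed as equivalence to Rose Bengal sodium.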

[14] = qHTS assay to test for compound auto fluorescence at 590 nm (red) in HepG2 cell free culture (AID 720684)
In short: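 Auto fluorescence equivalency versus Rose Bengal sodium, red channel Ex/Em 540/590 nm; compounds in cell-free MEM/10% FBS; DMSO vehicle control.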

[15] = qHTS assay to test for compound auto fluorescence at 460 nm (blue) in HepG2 cell free culture (AID 720685)
In short: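 Cell-free plates of MEM plus 10% FBS received 23 nL compound or DMSO vehicle; blue-channel (405/460 nm) intensity scored against triamterene as reference fluorophore.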

[16] = qHTS assay to test for compound auto fluorescence at 535 nm (green) in HepG2 cell free culture (AID 720686)
[17] = qHTS assay to test for compound auto fluorescence at 460 nm (blue) in HepG2 cells (AID 720687)
In short: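 HepG2 cells in MEM with 10% FBS, attached overnight at 37 C, were exposed to compound or DMSO for 1 hr at 37 C, 5% CO2. Blue fluorescence was read at 405/460 nm, with triamterene as reference fluorophore.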

[18] = qHTS assay to test for compound auto fluorescence at 535 nm (green) in HEK293 cells (AID 720680)
[19] = biological target: Glucocorticoid receptor (Homo sapiens) (UniProt P04150); experiment: qHTS assay to identify small molecule agonists of the glucocorticoid receptor (GR) signaling pathway (AID 720691; active = well fitted activation curve with a large enough effect in the signal ratio in the repeat runs, not every such curve was filed as active; the % refers to the signal ratio)
Sequence of Glucocorticoid receptor (Homo sapiens) (P04150 whole entry, looked up): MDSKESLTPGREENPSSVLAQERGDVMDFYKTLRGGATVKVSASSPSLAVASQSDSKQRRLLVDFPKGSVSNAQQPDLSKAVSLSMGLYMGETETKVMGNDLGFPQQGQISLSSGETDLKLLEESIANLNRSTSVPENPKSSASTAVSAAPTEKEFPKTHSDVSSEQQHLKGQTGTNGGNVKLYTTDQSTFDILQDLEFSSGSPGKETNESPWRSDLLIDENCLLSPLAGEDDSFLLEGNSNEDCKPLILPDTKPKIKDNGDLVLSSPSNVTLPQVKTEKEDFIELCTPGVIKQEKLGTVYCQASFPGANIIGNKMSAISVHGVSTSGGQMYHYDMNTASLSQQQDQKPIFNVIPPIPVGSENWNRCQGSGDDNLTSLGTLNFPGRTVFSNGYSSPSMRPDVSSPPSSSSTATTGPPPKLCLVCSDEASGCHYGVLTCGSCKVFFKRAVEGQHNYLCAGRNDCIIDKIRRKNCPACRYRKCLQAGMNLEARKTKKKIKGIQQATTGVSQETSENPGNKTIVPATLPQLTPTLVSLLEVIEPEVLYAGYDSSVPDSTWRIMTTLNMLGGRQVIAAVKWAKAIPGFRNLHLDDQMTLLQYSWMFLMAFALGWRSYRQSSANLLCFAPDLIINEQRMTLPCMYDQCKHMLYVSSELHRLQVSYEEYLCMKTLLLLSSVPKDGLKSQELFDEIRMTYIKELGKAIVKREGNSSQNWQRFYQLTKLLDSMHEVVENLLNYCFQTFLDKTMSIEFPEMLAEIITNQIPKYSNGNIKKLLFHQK
In short: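 Compounds in DMSO, alongside positive controls, were added to GR-bla HeLa reporter cells and incubated 18 h at 37 C; GRE-driven beta-lactamase was detected by fluorescence after 2 h with FRET substrate at room temperature.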

[20] = biological target: Glucocorticoid receptor (Homo sapiens) (UniProt P04150); experiment: qHTS assay to identify small molecule antagonists of the glucocorticoid receptor (GR) signaling pathway (AID 720692; active = well fitted inhibition curve with a large enough effect in the signal ratio in the repeat runs, not every such curve was filed as active; the % refers to the signal ratio)
In short: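 In a 1536-well cell format, compounds were added 4 h after seeding GR-bla HeLa cells, together with dexamethasone at 5 nM final; reporter activity was measured by FRET-substrate fluorescence following 18 h at 37 C.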

SMILES | Potency [1] | Potency [2] | Potency [3] | Potency [4] | Potency [5] | Potency [6] | outcome [7] | outcome [8] | outcome [9] | outcome [10] | outcome [11] | outcome [12] | outcome [13] | outcome [14] | outcome [15] | outcome [16] | outcome [17] | outcome [18] | Potency [19] | Potency [20]
CCCCOC(=O)CCC(=O)OCCCC | inactive | inactive | inactive | inactive | inactive | inactive | inactive | inactive | inactive | inactive | inactive | inactive | inactive | inactive | inactive | inactive | inactive | – | – | –
OCCCl | inactive | inactive | inactive | inactive | inactive | – | inactive | inactive | inactive | inactive | inactive | inactive | inactive | inactive | inactive | inactive | inactive | inactive | inactive | inactive
Nc1cc(Cl)cc(C(=O)O)c1Cl | inactive | inactive | inactive | inactive | inactive | inactive | inactive | inactive | – | inactive | inactive | inactive | inactive | inactive | inactive | inactive | inactive | inactive | – | –
Cc1ccccc1 | inactive | inactive | inactive | inactive | inactive | inactive | – | – | – | – | – | – | – | – | – | – | – | – | inactive | inactive
C[C@H](N)[C@H](O)c1ccc(O)c(O)c1 | inactive | inactive | inactive | inactive | inactive | – | inactive | inactive | inactive | inactive | inactive | inactive | inactive | inactive | inactive | inactive | inactive | inactive | – | –
CN[C@@H](C)[C@H](O)c1ccccc1 | inactive | inactive | inactive | inactive | inactive | inactive | inactive | inactive | inactive | inactive | inactive | inactive | inactive | inactive | inactive | inactive | – | inactive | – | inactive
CCCCC1C(=O)NC(=O)N(C2CCCCC2)C1=O (stereo not given) | inactive | inactive | inactive | inactive | inactive | inactive | inactive | inactive | inactive | inactive | inactive | inactive | inactive | inactive | inactive | inactive | inactive | – | inactive | inactive
CCCCCCCCCCCCN(C)C | inactive | inactive | inactive | inactive | inactive | inactive | inactive | inactive | inactive | inactive | inactive | inactive | inactive | inactive | inactive | inactive | inactive | inactive | inactive | inactive
OCC1CO1 (stereo not given) | inactive | inactive | inactive | inactive | inactive | inactive | inactive | inactive | inactive | inactive | inactive | inactive | inactive | inactive | inactive | inactive | inactive | inactive | – | inactive
COc1ccc(C(O)(c2cncnc2)C2CC2)cc1 (stereo not given) | inactive | inactive | inactive | inactive | inactive | – | inactive | inactive | inactive | inactive | – | inactive | inactive | inactive | inactive | inactive | inactive | – | – | inactive
O=C1CC[C@@]2(O)[C@H]3Cc4ccc(O)c5c4[C@@]2(CCN3CC2CC2)[C@H]1O5 | inactive | inactive | inactive | inactive | inactive | – | inactive | inactive | – | inactive | inactive | inactive | inactive | inactive | inactive | inactive | inactive | inactive | inactive | inactive
c1ccc2c(c1)sc1ccccc12 | inactive | inactive | inactive | inactive | inactive | – | inactive | inactive | – | inactive | inactive | inactive | inactive | inactive | inactive | inactive | inactive | inactive | – | inactive
CC(Oc1cccc(Cl)c1)C(=O)O (stereo not given) | inactive | inactive | inactive | inactive | inactive | – | inactive | inactive | inactive | inactive | – | inactive | inactive | inactive | inactive | inactive | inactive | – | inactive | inactive
Cc1nc2ccccc2c(=O)n1-c1ccccc1Cl | inactive | inactive | inactive | inactive | inactive | – | inactive | inactive | inactive | inactive | inactive | inactive | inactive | inactive | inactive | inactive | inactive | – | inactive | inactive
C=CCc1ccc(OC(=O)Cc2ccccc2)c(OC)c1 | inactive | inactive | inactive | inactive | inactive | – | inactive | inactive | inactive | inactive | inactive | inactive | inactive | inactive | inactive | inactive | inactive | inactive | inactive | inactive
O=C1c2ccccc2C(=O)N1SC(Cl)(Cl)Cl | 8.51 µM (active) and 4.33 µM (active) | inactive | inactive | 60.3 µM (active) | – | – | inactive | inactive | inactive | inactive | inactive | inactive | inactive | inactive | inactive | inactive | inactive | inactive | – | –
